# Data taken from PubChem BioAssay AID777 (Sanford-Burnham Center for Chemical Genomics, 2007).
# The whole screen tested about 96,000 compounds, of which about 19,000 (20%) were called active. Not all results are given here. A number with no mark means an inactive call.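 The calls were made as follows: active = blocking of liver enzyme CYP2C9 beyond about 50% at 5 µM (limit read from the data); inactive = the rest.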
# Biological target: Cytochrome P450 2C9 (Homo sapiens) (UniProt P11712)
# Assay: blockers of cytochrome P450 2C9 activity – biochemical, luminescence, ADME assay, primary screen (AID 777)
# Settings: CYP2C9 Supersomes, luciferin-H conversion, at 5 µM, hits give high values
# Chain of Cytochrome P450 2C9 (Homo sapiens) (P11712 whole entry, looked up): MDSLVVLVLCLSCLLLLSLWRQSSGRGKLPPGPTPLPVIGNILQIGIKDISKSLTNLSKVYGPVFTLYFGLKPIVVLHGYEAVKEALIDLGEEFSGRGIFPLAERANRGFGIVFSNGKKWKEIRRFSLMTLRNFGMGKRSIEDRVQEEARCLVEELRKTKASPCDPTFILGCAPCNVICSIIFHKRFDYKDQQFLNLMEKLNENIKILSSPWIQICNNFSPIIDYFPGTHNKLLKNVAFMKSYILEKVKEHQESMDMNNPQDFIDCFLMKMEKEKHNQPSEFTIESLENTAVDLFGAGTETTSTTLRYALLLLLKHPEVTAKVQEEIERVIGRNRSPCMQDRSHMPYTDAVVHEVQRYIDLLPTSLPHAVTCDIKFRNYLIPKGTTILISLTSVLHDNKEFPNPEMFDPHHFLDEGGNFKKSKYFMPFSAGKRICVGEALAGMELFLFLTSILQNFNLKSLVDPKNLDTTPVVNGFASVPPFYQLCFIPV
row,SMILES,inhibition
1,COc1ccc(-c2nnn(Cc3nc(N)nc(N4CCCCC4)n3)n2)cc1,17.3%
2,N#C/C(=C(/O)COc1cccc2ccccc12)c1nc2ccccc2[nH]1,-6.1%
3,C/C(=C(\C#N)C(=O)NCCCN1CCOCC1)N(C)C,-16.4%
4,CCOC(=O)CN1C(=O)C(=O)c2cc(C)ccc21,8.3%
5,O=C(Oc1ccccc1)c1ccc2nccnc2c1,17%
6,Cn1c(-c2sc3cc(C(F)(F)F)cnc3c2-c2ccccc2)n[nH]c1=S,51.7% (active)
7,Nc1nc(C23CC4CC(CC(C4)C2)C3)cs1,73.6% (active)
8,COc1ccc(CCn2c(NCCCN3CCOCC3)nc3c2c(=O)[nH]c(=O)n3C)cc1,16.8%
9,O=C(CSc1nnc(-c2ccccn2)n1-c1ccccc1)Nc1ccc2c(c1)OCO2,2.8%
10,CCn1c(O)c2ccc(C(=O)N=NC(=O)c3cccnc3)cc2c1O,-3.1%
11,O=C(NCc1ccccn1)Nc1ccc(F)cc1,2.9%
12,Oc1ccccc1CNc1ncc(Br)cc1Br,-39.9%
13,COc1ccc(CCNC(=O)CN(c2ccccc2)S(C)(=O)=O)cc1OC,4.9%
14,Cc1ccc2c(CSc3nncs3)cc(=O)oc2c1,67% (active)
15,COc1ccc(S(=O)(=O)N2CCCCC2)cc1Br,-115%
16,CCC1CCCCN1CCNC(=O)c1[nH]c(C)c(C(C)=O)c1C (configuration not stated),9.6%
17,CCOC(=O)CN1C(=O)C(O)(CC(=O)c2ccccn2)c2ccccc21 (configuration not stated),26%
18,C=CCOc1ccc(C2/C(=C(\O)c3c(C)[nH]c(C(=O)OC)c3C)C(=O)C(=O)N2CCN(C)C)cc1 (configuration not stated),-6.1%
19,O=C(NCCCNCc1ccccc1)c1ccc(/C=N/O)nc1,-11.5%
20,O=S(=O)(NCC1CCCO1)c1ccc2ccccc2c1 (configuration not stated),-199%
21,Clc1cccc(N=C2NN=C(c3ccc4c(c3)OCCO4)CS2)c1,77.7% (active)
22,COc1ccccc1CNC(=O)C1CCN(c2nc3ccccc3o2)CC1,-3.9%
23,O=C(COC(=O)c1ccccc1NC(=O)c1ccco1)Nc1ccc2c(c1)OC(F)(F)O2,76.1% (active)
24,CCN(CC)CCN1C(=O)C(=O)/C(=C(/O)c2ccc(OC)c(OC)c2)C1c1ccccn1 (configuration not stated),-10.7%
25,Cc1cc(C=O)c(C)n1-c1ccc(NC2CCCCC2)c([N+](=O)[O-])c1,15.9%

row,SMILES,inhibition
1,CCC(C)NC(=O)c1c(N)n(/N=C/c2cccs2)c2nc3ccccc3nc12 (configuration not stated),17.2%
2,O=C(Nc1ccccc1N1CCCCC1)c1cccc(F)c1,1.2%
3,CC(C)Cn1cnc2c1c(=O)n(CC(O)c1ccccc1)c(=O)n2CC(C)C (configuration not stated),-5.7%
4,N#Cc1cccc(NC(=O)CCC2CCCC2)c1,56.8% (active)
5,COc1ccc(-n2nc(C(=O)NCC(=O)Nc3cccc(C)n3)c3ccccc3c2=O)cc1,23.8%
6,CCOc1ccccc1C1CC(c2ccc(Cl)cc2)Nc2nc(N)nn21 (configuration not stated),51.1% (active)
7,CC(C)C(=O)Nc1cccc(NC(=S)NC(=O)C(c2ccccc2)c2ccccc2)c1,98.8% (active)
8,Cc1ccccc1-n1nc(C)c2cc(C(=O)NC3CC3)sc21,37.1%
9,CC(=O)c1c(N)n(C)c(=O)n(C)c1=O,21.6%
10,COc1ccc(CCN(C)CCN2C(=O)c3ccccc3C2=O)cc1OC,-9.6%
11,COC(=O)N1CN(C(=O)OC)CN(C(=O)OC)C1,-12.2%
12,CC(=O)NC1(c2cccc(F)c2)CCN(CC(=O)NC(C)C)CC1,4.1%
13,CCn1cc(C(=O)NCC2CCCO2)c(=O)c2cc(S(=O)(=O)N3CCCCC3)ccc21 (configuration not stated),44%
14,Cc1nc2ccc(S(=O)(=O)NCC(=O)NCCN3CCCCC3C)cc2s1 (configuration not stated),8.5%
15,COc1ccc(OC)c2c1sc(=NC(=O)CN1C(=O)CCC1=O)n2C,2.3%
16,COc1ccc2oc(C)c(NC(C)=O)c2c1,-8.9%
17,COC(=O)c1sc(=S)n(-c2ccc(Cl)cc2)c1C,40.2%
18,CC(=O)N1CCN(c2cccc(C)c2C)CC1,-8.6%
19,CCCc1ccc(OCc2ccc(C(=O)N/N=C/c3cccc([N+](=O)[O-])c3)o2)c(OC)c1,-10.7%
20,COc1ccc(-c2csc(N3CCN(Cc4ccc5c(c4)OCO5)CC3)n2)cc1,-14.4%
21,COc1cccc(C(=O)NNC(=O)c2ccccc2Br)c1,-182%
22,O=C(COc1ccc(Cl)cc1)N1CCN(S(=O)(=O)c2ccc(Cl)cc2)CC1,0.1%
23,C=CCNC(=O)CCCC(=O)NCC=C,8.2%
24,COc1ccc(N2CCN(C(=O)CSc3nnc4ncccn34)CC2)cc1,18.5%
25,COc1ccc(NC(=O)C2CCCN(S(=O)(=O)c3cccc4cccnc34)C2)cc1OC (configuration not stated),-15.1%

row,SMILES,inhibition
1,CCOC(=O)c1c(-c2cccc(C)c2)csc1NC(=O)c1c(-c2ccccc2)noc1C,26.8%
2,O=C(CN1C(=O)CSc2ncccc21)N1CCOCC1,41.4%
3,Cn1c(SCC(=O)c2cccs2)nnc1-c1ccco1,-12.6%
4,CC(C)n1c(SCC(=O)Nc2ccccc2N2CCCCC2)nc2c1c(=O)n(C)c(=O)n2C,87.2% (active)
5,Cc1ccc(NC(=S)Nc2ncccc2C)c(C)c1,-26.1%
6,O=C(Cc1ccc2c(c1)CCCC2)Nc1ccccc1Cl,13.7%
7,N#Cc1ccc(-c2ccc(Cl)cc2)nc1Oc1ccc(F)cc1,6.8%
8,CNC(=O)NCCN1CCCC1=O,35.9%
9,Cc1nn(-c2ccccc2)c2[nH]c(C(F)(F)F)cc(=O)c12,46.9%
10,S=c1[nH]nc(-c2ccc(Cl)cc2)n1CC1CCCO1 (configuration not stated),15.7%
11,O=C1C(=O)N(c2ccccc2)c2ccccc21,4.1%
12,Cc1ccc(NC(=O)CN2CCC3(O)CCCCC3C2c2ccc3c(c2)OCO3)c(C)c1 (configuration not stated),90.4% (active)
13,CC(=O)Nc1ccc(C(=O)CSc2nnc(Cc3ccccc3)o2)cc1,33.3%
14,O=C(NCc1ccccn1)c1ccc2nc(-c3ccco3)c(-c3ccco3)nc2c1,67.3% (active)
15,COc1ccc(Cn2cccc(NC(=O)Nc3ccc(C#N)cc3)c2=O)cc1,14.3%
16,c1ccc(-c2cn3c(n2)CCc2ccc4cccnc4c2-3)cc1,20.7%
17,Cc1ccc(C)c(S(=O)(=O)N2CC(=O)Nc3ccccc32)c1,12.1%
18,CN(c1cccc(NC(=O)Nc2ccc(Cl)cc2)c1)S(C)(=O)=O,30.6%
19,N#Cc1nc(N)nc(N(c2ccccc2)c2ccccc2)n1,19.9%
20,NC(=O)C1CCN(C(=O)c2ccc(C(F)(F)F)cc2)CC1,-4.8%
21,O=C1N(Cc2ccc3c(c2)OCO3)c2ccccc2C1(O)c1c[nH]c2ccccc12 (configuration not stated),79.7% (active)
22,O=C(Nc1nn(Cc2ccccc2F)cc1Br)c1cccs1,8%
23,COc1ccc(NS(=O)(=O)c2ccc(NC(C)=O)cc2)cc1OC,-8.7%
24,O=C(Nc1ccc(Oc2ccccc2)cc1)c1ccco1,24.3%
25,O=C(c1ccc(=O)[nH]c1)N(Cc1ccco1)C1(C(=O)NC2CCCCC2)CCCCC1,-8.6%

row,SMILES,inhibition
1,Cc1ccc(NC(=O)CN2CCc3ccccc3C2)cc1,87.4% (active)
2,O=C(Cn1nc(Cc2cccnc2)c2ccccc2c1=O)NCC1COc2ccccc2O1 (configuration not stated),66.1% (active)
3,COc1ccc2c(c1)CCc1c(C(=O)N3CCc4ccccc4C3)noc1-2,73.7% (active)
4,CCC(C)n1c(-c2cc(OC)c(OC)c(OC)c2)nc2nc3ccccc3nc21 (configuration not stated),95.3% (active)
5,Cc1ccc(NC(=O)C2CCCN(S(=O)(=O)c3c(C)noc3C)C2)c(C)c1 (configuration not stated),8.4%
6,CCN(CC)C(=O)CSC1c2ccccc2C(=O)N1c1ccccc1 (configuration not stated),-6.2%
7,CCOc1ccc(NC(=O)CCS(=O)(=O)c2cccc3nsnc23)cc1,33.7%
8,CCOC(=O)c1c(C)n(C)c2ccc(OC)c(NC(=O)CN3CCC4(CC3)OCCO4)c12,18.3%
9,CC1CCCCC1NC(=O)C1CCCN1S(=O)(=O)c1cccc2nsnc12 (configuration not stated),21.2%
10,CC(=O)Nc1ccc(N2C(=O)C3C4CC(=O)C(c5ccccc54)C3C2=O)cc1 (configuration not stated),-8.5%
11,CCn1c(SCC(=O)Nc2ccc3c(c2)OCCO3)nc2c(c1=O)SC(C)C2 (configuration not stated),92.9% (active)
12,CN1C(=O)CC(N2CCN(c3ccccn3)CC2)C1=O (configuration not stated),7.7%
13,CCOc1ccc(C(CCc2ccccc2)NC(=O)c2ccc(OC)c(OC)c2)cc1OCC (configuration not stated),76.1% (active)
14,Cc1ccc(C(=O)OC2=CC(=O)CC(C)(C)C2)cc1,28.3%
15,O=C(C1CCCO1)N(Cc1ccccc1)c1ccccc1 (configuration not stated),-4%
16,Cn1c(=O)c2c(ncn2CC(=O)N2CCN(c3ccccc3)CC2)n(C)c1=O,6.8%
17,CC(=O)N1CCc2cc(S(=O)(=O)Nc3ccccc3N3CCN(C)CC3)ccc21,2%
18,CCOC(=O)Cc1csc(NC(=O)CN(C)S(=O)(=O)c2ccc3c(c2)CCC(=O)N3)n1,65.5% (active)
19,COC(=O)c1ccc(/C=N\n2c(C)nnc2C)cc1,-3.4%
20,CN1CCN(S(=O)(=O)c2ccc(N3CCN(S(=O)(=O)c4cccs4)CC3)nc2)CC1,49.3%
21,CC(=O)N1CCN(c2ccc(NCc3ccc(C(C)C)cc3)cc2)CC1,37%
22,CCOC(=O)c1nnn(-c2nonc2-n2cccc2)c1CN1CCOCC1,16.6%
